{"source": "PubChem BioAssay (NCATS)", "note": "Inconclusive results are not listed. Values without a mark were called inactive. Calls follow the shape of the dose curve; as a rule, active = well fitted inhibition curve with a large enough effect; inconclusive = small, poorly fitted or top-dose-only effect; inactive = no such curve, though single readings can be large or run the other way.", "data": [{"target": "Retinaldehyde dehydrogenase 3 (Homo sapiens) (UniProt P47895)", "test": "qHTS for Inhibitors of the Aldehyde Dehydrogenase Family (ALDH1A3) Primary screen (AID 2061315);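 also: plate controls were DMSO vehicle for no effect and reference inhibitor for full effect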", "settings": "ALDH inhibition qHTS; series mostly up to 56 µM; activity change, negative = inhibition: at the top concentration", "values": [{"smiles": "Cc1ccc(NS(=O)(=O)c2ccc3c(c2)n(C)c(=O)n3C)cc1C", "activity change, negative = inhibition": "-2.76%"}, {"smiles": "CC(C)(C)OC(=O)N[C@@H](Cc1ccc(O[S+](=O)([O-])c2cccc3cnccc23)cc1)C(=O)Nc1ccc(-c2ccccc2)cc1", "activity change, negative = inhibition": "-14.3%"}, {"smiles": "CCCCNc1nc(C)nc2c1nc(-c1ccccc1)n2C1CCN(Cc2ccccc2)C1", "note": "(stereo not drawn)", "activity change, negative = inhibition": "7.02%"}, {"smiles": "C=Cc1ccc(C(=O)N2CCCC(CCC(=O)N3CCN(c4ccccn4)CC3)C2)cc1", "note": "(stereo not drawn)", "activity change, negative = inhibition": "-16.2%"}, {"smiles": "COc1cc(-c2ccc3ncnc(N(C)Cc4csc(C)n4)c3c2)cc(OC)c1OC", "activity change, negative = inhibition": "-12%"}, {"smiles": "O=C(Nc1ccc2c(c1)OCCO2)Nc1nnc(-c2ccncc2)s1", "activity change, negative = inhibition": "0.914%"}, {"smiles": "COc1ccccc1OC1=NS(=O)(=O)c2ccccc21", "activity change, negative = inhibition": "-1.71%"}, {"smiles": "COc1cc(O)c(C(CC(=O)N2CCCC(C(=O)N3CCCCC3)C2)c2ccc3c(c2)OCO3)c(OC)c1", "note": "(stereo not drawn)", "activity change, negative = inhibition": "6.86% [at 114 µM]"}, {"smiles": "CC(C)=CCC[C@](C)(O[C@@H]1O[C@H](CO[C@@H]2O[C@@H](CO)[C@H](O)[C@H]2O)[C@@H](O)[C@H](O)[C@H]1O)[C@H]1CC[C@]2(C)[C@@H]1[C@H](O)C[C@@H]1[C@@]3(C)CC[C@H](O[C@@H]4O[C@H](CO)[C@@H](O)[C@H](O)[C@H]4O[C@@H]4O[C@H](CO)[C@@H](O)[C@H](O)[C@H]4O)C(C)(C)[C@@H]3CC[C@]12C", "activity change, negative = inhibition": "17.5% [at 28 µM]"}, {"smiles": "Cc1noc(C)c1-c1ccc2ncnc(NCc3cccc(-c4ccccc4)c3)c2c1", "activity change, negative = inhibition": "-1.14%"}, {"smiles": "Brc1cnc2nc(SCc3ccccc3)[nH]c2c1", "activity change, negative = inhibition": "-14.8%"}, {"smiles": "FC(F)(F)c1cccc(N2CCN(C(=S)Nc3ccncc3)CC2)c1", "activity change, negative = inhibition": "22%"}, {"smiles": "c1ccc2c(Nc3nnc(-c4ccncc4)s3)cccc2c1", "activity change, negative = inhibition": "-13.6%"}]}]}
